Source: PubChem BioAssay (NCI)
Compounds without any hit were thinned out: in the full panel of roughly 79,000, 15% have a hit. Unmarked numbers belong to inactive results. The source made the active and inactive calls. No stated cut-off is given here; in the data, active means growth inhibition above about 70%; inactive means the rest.

Experiments:
[1] = NCI Yeast Anticancer Drug Screen. Data for the rad50 strain (AID 155);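 further: 0% = growth of vehicle-only cultures of the same strain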; conditions: S. cerevisiae rad50 strain growth inhibition; at 50.0 µM; active compounds read high
Summary of the method: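 Compounds were tested on a yeast strain with an engineered DNA damage repair alteration; the reported value is growth inhibition normalised to vehicle treatment.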

[2] = NCI Yeast Anticancer Drug Screen. Data for the mec2-1 strain (AID 157); conditions: S. cerevisiae mec2-1 strain, at 50.0 µM, active compounds read high
Summary of the method: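 Mutant yeast (mec2-1) grown with compound; growth inhibition relative to vehicle control reported.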

[3] = NCI Yeast Anticancer Drug Screen. Data for the sgs1 mgt1 strain (AID 161);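 further: 0% = growth of cultures given vehicle only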; conditions: S. cerevisiae sgs1 mgt1 strain, at 50.0 µM, active compounds read high
Summary of the method: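 Yeast cells carrying a defined DNA-repair defect were exposed to test compounds. Growth inhibition was measured relative to vehicle-treated controls.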

[4] = NCI Yeast Anticancer Drug Screen. Data for the cln2 rad14 strain (AID 165);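 further: 0% = growth equal to vehicle treated cultures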; conditions: S. cerevisiae cln2 rad14 strain, at 50.0 µM, active compounds read high
Summary of the method: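 Readout is yeast growth inhibition versus vehicle-treated controls, using a strain with cln2 and rad14 alterations exposed to compound.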

[5] = NCI Yeast Anticancer Drug Screen. Data for the bub3 strain (AID 167); conditions: S. cerevisiae bub3 mutant strain, at 50.0 µM, active compounds read high
Summary of the method: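 Growth of a checkpoint-deficient yeast mutant is measured after compound exposure. Values represent inhibition relative to vehicle.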

[6] = NCI Yeast Anticancer Drug Screen. Data for the mlh1 rad18 strain (AID 175); conditions: S. cerevisiae mlh1 rad18 strain growth inhibition; at 50.0 µM; active compounds read high
Summary of the method: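 Genetically defined yeast (DNA repair-deficient) exposed to compounds; growth inhibition determined relative to vehicle.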

Cc1cc(C(N)=O)c2ccccc2n1
growth inhibition [1]: -11%
growth inhibition [2]: -47.2%
growth inhibition [3]: -15.7%
growth inhibition [4]: 11.4%
growth inhibition [5]: -34.4%
growth inhibition [6]: -6.25%

COc1cc2c(cc1O)C1CC(CC3CCCCN31)OC(=O)/C=C\c1ccc(O)c-2c1 (configuration not stated)
growth inhibition [1]: -28.1%
growth inhibition [2]: -48.3%
growth inhibition [3]: -31.2%
growth inhibition [4]: 20.8%
growth inhibition [5]: -43.9%
growth inhibition [6]: -54.2%

ClCc1ccc(-c2ccccc2)cc1
growth inhibition [1]: 48.8%
growth inhibition [2]: 16.4%
growth inhibition [3]: 19.7%
growth inhibition [4]: 26.7%
growth inhibition [5]: 8.7%
growth inhibition [6]: 47%

C=C(C(=C)N1N=NC2C3CCC(C3)C21)N1N=NC2C3CCC(C3)C21 (configuration not stated)
growth inhibition [1]: -5.9%
growth inhibition [2]: -15.9%
growth inhibition [3]: 10.3%
growth inhibition [4]: 7.15%
growth inhibition [5]: -4.75%
growth inhibition [6]: -7.95%

Nc1nc(SCc2ccccc2)c2ncn(Cc3ccccc3)c2n1
growth inhibition [1]: 5.75%
growth inhibition [2]: -7.55%
growth inhibition [3]: -15.1%
growth inhibition [4]: 10.5%
growth inhibition [5]: -2.9%
growth inhibition [6]: 9.55%

Cc1cccc(/C=C/c2cccc[n+]2[O-])[n+]1[O-]
growth inhibition [1]: 3.1%
growth inhibition [2]: -11.2%
growth inhibition [3]: -19.9%
growth inhibition [4]: -31.8%
growth inhibition [5]: -0.2%
growth inhibition [6]: -5.25%

CCCc1cc(=O)[nH]c(=S)[nH]1
growth inhibition [1]: 34.6%
growth inhibition [2]: -8.25%
growth inhibition [3]: 1.7%
growth inhibition [4]: 15.8%
growth inhibition [5]: 11.2%
growth inhibition [6]: 15.8%

COc1cc(C2c3cc4c(cc3OC(N3CCCCC3)C2C)OCO4)cc(OC)c1O (configuration not stated)
growth inhibition [1]: 1.45%
growth inhibition [2]: -14.3%
growth inhibition [3]: -14.3%
growth inhibition [4]: 6.95%
growth inhibition [5]: -18.5%
growth inhibition [6]: -9.25%

CC(C)CNC(=S)N/N=C/C=C/c1ccc(C(C)C)cc1
growth inhibition [1]: -18.2%
growth inhibition [2]: -12.7%
growth inhibition [3]: 20.3%
growth inhibition [4]: -16.1%
growth inhibition [5]: 53.9%
growth inhibition [6]: 0.35%

CCOC(=O)/C=C/c1nc(C(=O)OCC)c(C)c(=O)[nH]1
growth inhibition [1]: -0.55%
growth inhibition [2]: 8.3%
growth inhibition [3]: 22%
growth inhibition [4]: 7%
growth inhibition [5]: 1.25%
growth inhibition [6]: -24.1%

CC1(C)OC2COC(c3[nH]nc4c(=O)[nH]c(=O)[nH]c34)C2O1 (configuration not stated)
growth inhibition [1]: 1.1%
growth inhibition [2]: -5.65%
growth inhibition [3]: -26.9%
growth inhibition [4]: -20.8%
growth inhibition [5]: -64.3%
growth inhibition [6]: -5%

C[C@@H](O)[C@H](NSc1ccccc1[N+](=O)[O-])C(=O)NCCc1nc(-c2nc(C(=O)NCCCBr)cs2)cs1
growth inhibition [1]: -0.8%
growth inhibition [2]: 2.35%
growth inhibition [3]: -2.1%
growth inhibition [4]: -21.5%
growth inhibition [5]: 1.55%
growth inhibition [6]: 13%

Cn1c(=O)c(Cl)c(N=[N+]=[N-])c2ccccc21
growth inhibition [1]: 45.1%
growth inhibition [2]: 37.4%
growth inhibition [3]: 44%
growth inhibition [4]: 51%
growth inhibition [5]: 22%
growth inhibition [6]: 30.2%

NC(CS)C(=O)NCCNCCNc1ccc(NCCNCCNC(=O)C(N)CS)c2c1C(=O)c1c(O)ccc(O)c1C2=O (configuration not stated)
growth inhibition [1]: -30.4%
growth inhibition [2]: -12.4%
growth inhibition [3]: 2.1%
growth inhibition [4]: -0.85%
growth inhibition [5]: -10.5%
growth inhibition [6]: -12.7%

CN(C)c1ccc(/C=c2\[nH]c(=O)/c(=C\c3ccc(N(C)C)cc3)[nH]c2=O)cc1
growth inhibition [1]: 4.3%
growth inhibition [2]: 4.6%
growth inhibition [3]: 12.2%
growth inhibition [4]: 14.6%
growth inhibition [5]: -8.55%
growth inhibition [6]: 16.2%

O=C(OCc1ccccc1)C1CCCN1C(=O)C(CSC(c1ccccc1)(c1ccccc1)c1ccccc1)NC(c1ccccc1)(c1ccccc1)c1ccccc1 (configuration not stated)
growth inhibition [1]: -5.5%
growth inhibition [2]: -1.35%
growth inhibition [3]: -0.8%
growth inhibition [4]: -11.3%
growth inhibition [5]: -7.55%
growth inhibition [6]: 24.6%

Cc1cc2c(c3oc(C4(C)OC4C4OC4C)cc(=O)c13)C(=O)c1c(O)c(C3CC(C)(N(C)C)C(O)C(C)O3)cc(C3CC(N(C)C)C(O)C(C)O3)c1C2=O (configuration not stated)
growth inhibition [1]: 88.6% (active)
growth inhibition [2]: 92.2% (active)
growth inhibition [3]: 90.7% (active)
growth inhibition [4]: 88.8% (active)
growth inhibition [5]: 89.2% (active)
growth inhibition [6]: 87.5% (active)

O=C(CN1CCCC1=O)CS(=O)(=O)c1ccccc1
growth inhibition [1]: -14.5%
growth inhibition [2]: -5.3%
growth inhibition [3]: -20.3%
growth inhibition [4]: -0.6%
growth inhibition [5]: -9.6%
growth inhibition [6]: 2.3%

O/N=C/c1nc2ccccc2s1
growth inhibition [1]: 10.2%
growth inhibition [2]: 22.8%
growth inhibition [3]: -3.65%
growth inhibition [4]: -55.6%
growth inhibition [5]: -17.6%
growth inhibition [6]: 23.8%

C/C(CCC1CCCCC1)=N/Nc1ccc([N+](=O)[O-])cc1[N+](=O)[O-]
growth inhibition [1]: 24%
growth inhibition [2]: 8.9%
growth inhibition [3]: 22.8%
growth inhibition [4]: 16.5%
growth inhibition [5]: 6.95%
growth inhibition [6]: 5.55%

CCOC(=O)/C(C#N)=C/c1ccc([N+](=O)[O-])cc1
growth inhibition [1]: 19.2%
growth inhibition [2]: -2.75%
growth inhibition [3]: 14.5%
growth inhibition [4]: -5.6%
growth inhibition [5]: 0.35%
growth inhibition [6]: 8.4%

Cc1nc(N)nc2c1ncn2CCO
growth inhibition [1]: 14.6%
growth inhibition [2]: 16.1%
growth inhibition [3]: 9.6%
growth inhibition [4]: -4.25%
growth inhibition [5]: 24.9%
growth inhibition [6]: 9.85%

CCC(=O)NC(C(=O)O)C(C)(C)S (configuration not stated)
growth inhibition [1]: -0.4%
growth inhibition [2]: -3.65%
growth inhibition [3]: 0.1%
growth inhibition [4]: 5.9%
growth inhibition [5]: 2.4%
growth inhibition [6]: -3.95%

N#CCCC(CCC#N)(CCC(CCC#N)(CCC#N)[N+](=O)[O-])[N+](=O)[O-]
growth inhibition [1]: -4.05%
growth inhibition [2]: 11%
growth inhibition [3]: 10.8%
growth inhibition [4]: -11.6%
growth inhibition [5]: 8.8%
growth inhibition [6]: 6.3%

CC(=O)NNC(=S)/N=C\c1c(O)c2ccccc2oc1=O
growth inhibition [1]: -50.5%
growth inhibition [2]: -45.6%
growth inhibition [3]: -34.2%
growth inhibition [4]: -13.2%
growth inhibition [5]: -38.5%
growth inhibition [6]: -37.9%

O=NNc1ccc(S(=O)(=O)c2ccccc2)cn1
growth inhibition [1]: 49.1%
growth inhibition [2]: 13.9%
growth inhibition [3]: -27.9%
growth inhibition [4]: 12.1%
growth inhibition [5]: -26.6%
growth inhibition [6]: 5.2%

Fc1cccc(-c2nnc(-c3cccc(F)c3)o2)c1
growth inhibition [1]: 12.7%
growth inhibition [2]: -10.1%
growth inhibition [3]: -6.9%
growth inhibition [4]: -38%
growth inhibition [5]: -2.65%
growth inhibition [6]: -4.85%

ClCC[n+]1ccc2ccccc2c1
growth inhibition [1]: 3.95%
growth inhibition [2]: 11.6%
growth inhibition [3]: -13.4%
growth inhibition [4]: -13.8%
growth inhibition [5]: -9.05%
growth inhibition [6]: -10.7%

COc1ccc2c(c1)CC/C2=N/O
growth inhibition [1]: -10.7%
growth inhibition [2]: 3.05%
growth inhibition [3]: -4.5%
growth inhibition [4]: -21.3%
growth inhibition [5]: -22.8%
growth inhibition [6]: 2.1%

N#CC1CC=CCN1CCc1ccccc1 (configuration not stated)
growth inhibition [1]: -9.5%
growth inhibition [2]: -5.75%
growth inhibition [3]: -4.95%
growth inhibition [4]: 42.5%
growth inhibition [5]: 20.7%
growth inhibition [6]: 7.5%

COC(O)C(=O)c1c2c(cc3c1CCC3)CCC2 (configuration not stated)
growth inhibition [1]: 29.1%
growth inhibition [2]: 45.8%
growth inhibition [3]: 39.3%
growth inhibition [4]: 12.3%
growth inhibition [5]: 21.1%
growth inhibition [6]: 21%

CNCCC1CCCCCC1
growth inhibition [1]: 1.8%
growth inhibition [2]: 5.45%
growth inhibition [3]: -1.15%
growth inhibition [4]: -13.5%
growth inhibition [5]: 10.9%
growth inhibition [6]: -2.8%

NC(N)=Nc1ccccc1OC1OC(CO)C(O)C(O)C1O (configuration not stated)
growth inhibition [1]: -12.4%
growth inhibition [2]: 16.1%
growth inhibition [3]: 2.55%
growth inhibition [4]: -50.5%
growth inhibition [5]: -7%
growth inhibition [6]: -2.25%

COc1cc(OC)nc(NS(=O)(=O)c2ccc(N)cc2)n1
growth inhibition [1]: 6%
growth inhibition [2]: -3.8%
growth inhibition [3]: 20.9%
growth inhibition [4]: 19.6%
growth inhibition [5]: 10.3%
growth inhibition [6]: 6.65%

COC(=O)C1C(C)(C(=O)OC)N=NC1(c1ccccc1)c1ccccc1 (configuration not stated)
growth inhibition [1]: 7.85%
growth inhibition [2]: -1.05%
growth inhibition [3]: -7.55%
growth inhibition [4]: 16%
growth inhibition [5]: 19.8%
growth inhibition [6]: -3.4%

CCOC(OCC)C(N)C(=O)O (configuration not stated)
growth inhibition [1]: 6%
growth inhibition [2]: 23.7%
growth inhibition [3]: 1.4%
growth inhibition [4]: -19.3%
growth inhibition [5]: 10.8%
growth inhibition [6]: -15%

O=S(=O)(c1ccc(N=Cc2cccs2)cc1)c1ccc(N=Cc2cccs2)cc1
growth inhibition [1]: -13.2%
growth inhibition [2]: -22.1%
growth inhibition [3]: -10.1%
growth inhibition [4]: 10.7%
growth inhibition [5]: 5.35%
growth inhibition [6]: -13.8%
